Only some compounds are listed: those with a hit (about 7.5% of all), similar ones and a draw of the others.
SMN2 splice enh: SMN2 splice variant enhancement | HEK293 SMN2-luciferase splicing reporter, luminescence, 30-36 h | actives 2.8% (n = 210,000) | Potency, µM (doses to about 46.1 µM), without a hit: top-dose activity change, positive = activation, actives largely listed as activators; also: % of control where 0% means no effect; nearly all actives have a fitted effect of over 55% in size
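qHTS luciferase splicing reporter: luminescence rises when SMN2 exon 7 is included in transfected HEK293 cells. Compound exposure lasted 30-36 h at 37C, with 4.5 mM final sodium butyrate as control, followed by a ONE-Glo read.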
ELG1 genotoxic: genotoxicity induction in ELG1-luciferase HEK293T cells; actives 1.3% (n = 330,000); AID 504466; Potency, µM (top dose mostly 46 µM), inactives show top-dose activity change, positive = activation, actives largely listed as activators; HEK293T ELG1-luciferase reporter, luminescence, 16 h; also: % of control where 0% means no effect; nearly all actives have a fitted effect of over 60% in size
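Luminescence read-out: rising ELG1-luciferase signal, reflecting elevated ELG1 protein under genetic stress, flags genotoxic compounds. Cells were treated for 16 hr at 37 °C before ONE-Glo detection.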
FLuc counter: counter-screen for miR-21 project: firefly luciferase inhibitors or activators | Potency, µM (titrated, usually from 57.5 µM), inactives show at the top dose activity change, negative = inhibition, actives largely listed as inhibitors | P08659 | actives 6.9% (n = 360,000) | purified FLuc, Km substrates, luminescence inhibition;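 also: plate controls were vehicle for no effect and reference inhibitor for full effect; nearly all actives have a fitted effect of over 55% in size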
Target sequence (P08659 whole entry, looked up): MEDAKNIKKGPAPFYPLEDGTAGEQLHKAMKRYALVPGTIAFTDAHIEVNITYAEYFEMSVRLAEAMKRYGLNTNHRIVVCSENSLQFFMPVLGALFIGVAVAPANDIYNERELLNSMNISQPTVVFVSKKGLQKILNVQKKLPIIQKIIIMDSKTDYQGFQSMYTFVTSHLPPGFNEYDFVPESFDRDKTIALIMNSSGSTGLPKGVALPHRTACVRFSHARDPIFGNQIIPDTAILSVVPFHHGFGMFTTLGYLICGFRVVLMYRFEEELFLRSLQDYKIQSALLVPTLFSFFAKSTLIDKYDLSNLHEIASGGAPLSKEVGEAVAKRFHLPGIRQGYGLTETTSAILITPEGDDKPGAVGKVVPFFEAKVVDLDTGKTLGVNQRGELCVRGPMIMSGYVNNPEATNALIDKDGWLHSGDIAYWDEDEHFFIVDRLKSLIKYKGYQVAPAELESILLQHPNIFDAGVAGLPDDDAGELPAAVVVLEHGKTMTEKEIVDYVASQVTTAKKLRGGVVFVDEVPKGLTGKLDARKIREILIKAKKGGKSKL
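Purified P. pyralis luciferase, 10 nM final, with Km-level 10 uM D-luciferin and 10 uM ATP in 50 mM Tris acetate pH 7.5, 10 mM Mg acetate, 0.01% Tween-20, 0.05% BSA; 6-point qHTS titration about 60 µM downward; luminescence read.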
KinaseGlo FLuc: counter-screen: inhibitors of Kinase-Glo firefly luciferase. actives 0.28% (n = 200,000). AID 1379. Kinase-Glo luciferase, ATP luminescence, 8 min. Potency, µM (titrated, usually from 38.3 µM), inactives show at the highest dose activity change, negative = inhibition, most hits filed as inhibitors. Q27757; also: % is scaled to controls: 0 for no effect and ±100 for the full control effect; nearly all actives have a fitted effect of over 60% in size
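Luminescence was the read-out, taken after 8-minute incubation at ambient temperature. Luciferase turned over luciferin with 10 uM ATP in imidazole pH 7.2 buffer containing KCl, MgCl2, Tween 20 and BSA.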
NPC1 promoter act: activates the NPC1 promoter | actives 2.4% (n = 320,000) | Potency, µM (doses to about 9.22 µM), for the others: top-dose activation, most hits filed as activators | Huh7 NPC1 promoter luciferase reporter, 24 h | AID 485313; also: % of control where 0% means no effect; nearly all actives have a fitted effect of over 60% in size
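NPC1 promoter–luciferase Huh7 cells; 24 h compound; luminescence.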
Rab9 promoter act: Rab9 promoter activation; Huh7 Rab9 promoter-luciferase reporter, luminescence, 24 h; AID 485297; actives 2.8% (n = 320,000); Potency, µM (doses to about 9.22 µM), for inactives: at the highest dose activation, negative = inhibition, usual class: activators; also: % of control where 0% means no effect; nearly all actives have a fitted effect of over 60% in size
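Huh7 cells stably carrying Rab9 promoter–luciferase reporter, plated 1500 cells/well, compound added after 2 h and incubated 24 h at 37 °C; luciferase luminescence then read after 10 min with detection reagent.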
* = called active by the depositor; ? = inconclusive; . = no result given; [ ] = remark or other dose. Calls follow the shape of the dose curve; as a rule, active = well fitted curve in the direction sought with a large enough effect; inconclusive = small, poorly fitted or top-dose-only effect, or another doubt; inactive = no such curve, though single readings can be large; an effect the other way counts as inactive or inconclusive. Potency is read from the fitted curve at half-maximal effect.

SMILES	SMN2 splice enh	ELG1 genotoxic	FLuc counter	KinaseGlo FLuc	NPC1 promoter act	Rab9 promoter act
COc1cc(C(=O)OCCCN(C)C)cc(OC)c1OC	.	-1.2%	3.1%	.	-2.0%	-6.5%
COc1ccc(C2=C(C)C(N3CCC(C(=O)NCc4ccco4)CC3)=NS2(=O)=O)cc1	.	.	-0.8%	.	.	.
O=C(Nc1ccc(F)cc1)C1CCN(S(=O)(=O)c2ccc3c(c2)CCCN3C(=O)C2CCC2)CC1	.	.	1.6%	.	.	.
COc1ccc2c(c1)c(=O)oc1c(C)c(OCc3ccc(C(=O)O)cc3)ccc12	.	2.7%	23.9µM*	.	-4.7%	6.8%
N/C(=N\OC(=O)CC1CCCCC1)c1cccc(Br)c1	.	15.5%	2.69µM*	.	14.0%	16.2%
Cc1nc(-c2ccccc2)cs1	15.4%	0.0%	-14.4%	-0.6%	-4.1%	-0.4%
CCCCCC(=O)Nc1ccc(-c2csc(N)n2)cc1	.	?	16.9µM*	.	3.7%	?
CCOc1ccc2nc(N3CCCC(C(=O)Nc4ccccc4CC)C3)sc2c1 (stereo unspecified)	21.0%	.	?	.	.	.
CCC(=O)Nc1ccccc1C(=O)OCC(=O)c1ccccc1	15.8µM*	?	21.3µM*	4.0%	2.82µM*	3.55µM*
CC(=O)[C@@H](C)CCO[C@@]1(C)OCC[C@@H]1C	-7.9%[9.22 µM]	.	.	-1.0%[7.66 µM]	.	.
O=C(NCCc1csc(-c2ccccc2)n1)c1c(F)cccc1F	-66.3%	-13.6%	?	4.2%	2.0%	-1.0%
Cc1ccccc1NC(=O)Nc1ccc2c(c1)OCO2	.	?	?	.	?	2.82µM*
OC1CCCN(c2c3c(nc4cc(-c5cccc(F)c5)nn24)CCCC3)C1 (stereo unspecified)	11.2µM*	?	?	3.7%	?	?
C=CCNCCCCOc1ccc(OCc2ccccc2)cc1	23.6%	13µM*	16.9µM*	4.6%	?	?
C/C(Cc1ccccc1)=N\NC(=O)CNC(=O)c1ccccc1Br	4.6%	2.4%	?	-0.8%	-1.7%	-3.7%
Cc1cc(C)nc(Nc2n[nH]c(C)n2)n1	.	-1.6%	-2.4%	-0.5%	-4.7%	-2.8%
Cc1ccc(C(=O)Oc2cc(-c3ccccc3)no2)cc1	4.3%	-0.1%	-4.5%	-0.8%	-2.8%	0.5%
ClCc1nnc(-c2ccccc2)o1	-6.1%	-1.2%	-8.7%	-3.9%	-3.6%	0.3%
Fc1ccc(-c2csc(N3CCOCC3)n2)cc1	.	12.7%	21.3µM*	.	3.98µM*	2.51µM*
Cc1ccc2nc(-c3ccc(NC(=O)COc4c(C)ccc(C)c4C)cc3)sc2c1	?	.	19µM*	.	.	.
Nc1ccccc1-c1nnc(-c2ccc(-c3ccccc3)cc2)o1	?	2.59µM*	3.01µM*	-20.6%	3.98µM*	3.16µM*
COC(=O)c1ccccc1NC(=O)COc1ccccc1	8.1%	15.7%	?	9.2%	6.9%	6.5%
Cc1c(CN(C)C(=O)c2nn(C)cc2[N+](=O)[O-])cnn1C	-9.5%	-3.6%	5.8%	-4.7%	1.6%	-5.5%
O=C(NCCc1ccccc1)C1CCC(=O)N(Cc2ccc(Cl)cc2)C1 (stereo unspecified)	.	1.7%	-2.5%	.	3.9%	0.4%
CN(C)CN1CSC(=S)N(CN(C)C)C1	-15.0%[9.22 µM]	.	.	-3.3%[7.66 µM]	.	.
SMILES	SMN2 splice enh	ELG1 genotoxic	FLuc counter	KinaseGlo FLuc	NPC1 promoter act	Rab9 promoter act
COc1cc(-c2nnc(-c3ccco3)o2)ccc1OCc1ccccc1	?	10.8%	15.1µM*	4.0%	17.2%	16.7%
CN(C)c1ccc(NC(=O)Cn2cc3c(n2)CCCC3)cc1	-4.1%	?	19µM*	-3.0%	8.9%	0.4%
O=S(=O)(c1ccccc1)c1nc(-c2ccccc2)oc1N1CCN(c2cccc(Cl)c2)CC1	-3.5%	.	-4.0%	.	.	.
Oc1ccc(O)c(-c2cnns2)c1	9.4%	-1.2%	8.49µM*	-0.8%	-14.5%	-5.5%
CNc1ccc(/C=C2\CSc3ccccc3C2=O)cc1[N+](=O)[O-]	-50.7%	?	0.757µM*	-20.8%	10.3%	14.0%
Cc1ccc(Cn2nc(C)cc2C(=O)Nc2ccccc2Cl)cc1	.	23.1µM*	12µM*	.	?	2.51µM*
COc1ccc(OC)c(C2CC(=O)Nc3c2c(=O)n(C)c2ncnn32)c1 (stereo unspecified)	1.1%	.	-4.8%	.	.	.

Compound activity deposited in PubChem BioAssay by National Center for Advancing Translational Sciences (NCATS).
